Data as given in PubChem BioAssay (EPA / NIEHS).
Some compounds were tested as several samples or in several runs, with calls that do not always agree. Calls of active or inactive are those of the source. The calls were made as follows: active = hit-call score of the fitted dose curve at least 0.9, where 1 is the maximum; inactive = score below 0.9.

Assay: APR_HepG2_p53Act_72hr: Apredica 72-hour HepG2 Assay for p53 Activation (AID 2282923);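 also: average cellular p53 protein immunofluorescence intensity in HepG2 cells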
Settings: high-content imaging, actives raise or lower the signal
Experimental: APR_HepG2_72hr is a cell-based, multiplexed-readout assay that uses HepG2, a human liver cell line, with measurements taken at 72 hours after chemical dosing in a 384-well plate.APR_HepG2_p53Act_72hr is one of 10 assay component(s) measured or calculated from the APR_HepG2_72hr assay. It is designed to make measurements of dna content, a form of viability reporter, as detected with fluorescence intensity signals by HCS Fluorescent Imaging technology.Data from the assay component APR_HepG2_p53Act_72hr was analyzed into 1 assay endpoint. This assay endpoint, APR_HepG2_p53Act_72hr, was analyzed with bidirectional fitting relative to DMSO as the negative control and baseline of activity. Using a type of viability reporter, measures of protein for gain or loss-of-signal activity can be used to understand the signaling at the pathway-level as they relate to the gene TP53. Furthermore, this assay endpoint can be referred to as a primary readout, because this assay has produced multiple assay endpoints where this one serves a signaling function. To generalize the intended target to other relatable targets, this assay endpoint is annotated to the dna binding intended target family, where the subfamily is tumor suppressor.
Cells were treated with dimethyl sulfoxide (DMSO) as a solvent control at a final concentration of 0.5% v/v or with compounds in DMSO with a resulting final DMSO concentration of 0.5% v/v. Compound treatment was done at concentrations of 0.39, 0.78, 1.56, 3.12, 6.24, 12.5, 25, 50, 100, and 200 uM in duplicate on each plate. Cells were treated with compounds for 1, 24, or 72 hr. Carbonyl […] m-chloro-phenylhydrazone (CCCP) and taxol were used as positive controls for mitochondrial function and cytoskeletal stability, respectively; DMSO served as the negative control for this experiment. Cells were fixed by the direct addition of 50 uL formaldehyde in Hank's Balanced Salt Solution (HBSS) to a final concentration of 3.7%. After incubation in the fixation medium for 30 min at room temperature (293-298 K), cells were rinsed twice with HBSS and treated with cell permeabilization buffer (16 uL of 0.5% Triton X-100) for 10 min at room temperature (293-298 K) before labeling. For mitochondrial membrane potential and mitochondrial measurements, pre-fixed cells were incubated with 50 uL of MitoTracker Red CMXRos (Invitrogen) at a concentration of 250 nM for 30 min before fixation. In the remaining cases, post-fixed cells were labeled by incubation with a multiplexed mixture of primary antibodies in HBSS for 60 min at room temperature (293-298 K) to detect immunoreactivity of c-Jun (1:500), phospho-histone H3 (1:100), phospho-histone H2A.x (1:200), p53 (1:400), alpha-tubulin (1:200) and Hoechst 33342 (2 ug/mL). Cells were labeled for multiplexed imaging on two separate plates: a) Hoechst 33342, MitoTracker Red, phospho-histone H3, and alpha-tubulin, and b) Hoechst 33342, phospho-histone H2A.x, and c-Jun. A final rinse with HBSS (50 uL) was performed before analysis. The primary and secondary antibodies for the proteins were phospho-histone H3 (rabbit anti-phospho-histone H3 and FITC-donkey anti-rabbit IgG), phospho-histone H2A.x (mouse anti-phospho-histone H2A.x and FITC-donkey anti-mouse IgG), c-Jun (rabbit anti-phospho-c-Jun and Cy3-donkey anti-rabbit IgG), p53 (sheep anti-p53 and Cy5-donkey anti-sheep IgG), alpha-tubulin (mouse anti-alpha-tubulin and Cy5-donkey anti-mouse IgG). These antibodies are available as the CellCiphr HepG2 assay kit (Millipore).Digital images of each well were captured using a Cellomics ArrayScan VTI (Thermo Scientific Cellomics) (0.8 NA objective, 0.63x optical coupler, and XF-93 filter set) at 20x magnification. The images were acquired using the autofocus feature of the ArrayScan instrument, which entails the following steps. First, the camera focuses on channel 1 (Hoechst 33342), where nuclei are identified. Second, a Z offset of 1 um is used for capturing mitochondria (MitoTracker Red). […]

Structure (SMILES)	AC50	outcome
CCC(=O)C(CC(C)N(C)C)(c1ccccc1)c1ccccc1 (centres undefined)	69.8 µM (active)	
COc1cc(-c2ccc(N)c(OC)c2)ccc1N	35.2 µM (active)	inactive
C=C(C)C(=O)[O][Sn]([CH2]CCC)([CH2]CCC)[CH2]CCC	0.0408 µM (active)	
ClC1(Cl)C2(Cl)C3(Cl)C4(Cl)C(Cl)(Cl)C5(Cl)C3(Cl)C1(Cl)C5(Cl)C24Cl (centres undefined)		inactive
C[C@]12CCC(=O)C[C@@H]1CC[C@@H]1[C@@H]2CC[C@]2(C)[C@@H](O)CC[C@@H]12		inactive
O=C(O)C(F)(F)C(F)(F)C(F)(F)C(F)(F)C(F)(F)C(F)(F)C(F)(F)C(F)(F)C(F)(F)C(F)(F)F	85.3 µM (active)	
O=C1C2(Cl)C3(Cl)C4(Cl)C(Cl)(Cl)C5(Cl)C3(Cl)C1(Cl)C5(Cl)C24Cl (centres undefined)	10.5 µM (active)	
CC(C)(c1ccccc1)c1ccc(O)c(C(C)(C)c2ccccc2)c1		inactive
O=C(O)C(F)(F)C(F)(F)C(F)(F)C(F)(F)C(F)(F)C(F)(F)F	10.2 µM (active)	
O=c1[nH]c(=O)[nH]c(=O)[nH]1		inactive
NC(=O)O	3.66 µM (active)	
O=C(O)C(Cl)(Cl)Cl		inactive
CC(=O)[O][Hg][c]1ccccc1	4.66 µM (active)	
CC12CC1(C)C(=O)N(c1cc(Cl)cc(Cl)c1)C2=O (centres undefined)		inactive
ClCC(Cl)CCl		inactive
CCN1CCC2(CC1)COc1cc3c(cc12)N(C(=O)c1ccc(-c2ccc(-c4nnc(C)o4)cc2C)cc1)CC3	59.8 µM (active)	
CCC(C)(C)c1ccc(O)c(C(C)(C)CC)c1	29.7 µM (active)	
Cc1ccccc1N		inactive
CC(C)(OO)c1ccccc1	45.7 µM (active)	
CC(C)(C)CC(C)(C)c1ccc(O)cc1		inactive
CCCCCCCCc1ccc(O)cc1		inactive
O=C(Nc1ccc2[nH]ccc2c1)c1cc2cc(F)ccc2n1Cc1cccc(F)c1	19 µM (active)	
C[C@@H]1C[C@@H]([C@H](O)CC2CC(=O)NC(=O)C2)C(=O)[C@@H](C)C1	4.8 µM (active)	
CC(C)(C)c1cc(O)ccc1O		inactive
Oc1cccc2cccnc12	4.12 µM (active)	
CN(C)N=O		inactive
Cn1sc(Cl)cc1=O	106 µM (active)	
C=CC(=O)OCCCCCC(C)C		inactive
